{"source": "PubChem BioAssay AID602122", "about": "(National Center for Advancing Translational Sciences (NCATS), 2011)", "note": "Active and inactive are the calls of the source.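 Rule for the calls: active = translocation seen by eye under the microscope after immunostaining of patient fibroblasts; inconclusive = translocation result judged unclear; inactive = no translocation seen.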"}
{"biological_target": "Lysosomal alpha-glucosidase (Homo sapiens) (UniProt P10253)", "experiment": "qHTS for Activators of Human alpha-Glucosidase as a Potential Chaperone Treatment of Pompe Disease: Fibroblast Translocation", "details": "Pompe patient fibroblasts, GAA immunostaining lysosomal translocation, 6 d", "from_the_text": "Alpha-glucosidase is responsible for hydrolysis of terminal, non-reducing 1,4-linked alpha-D-glucose residues with release of alpha-D-glucose. It is a lysosomal hydrolase that is required for the degradation of a small percentage (1-3%) of cellular glycogen in human. Deficiency of this enzyme results in glycogen-storage disease type II (GSDII), also referred to as Pompe disease, an autosomal recessive disorder. Structurally normal glycogen is accumulated in lysosomes and cytoplasm in affected patients, primarily in muscle tissues. Excessive glycogen storage within lysosomes may interrupt normal functioning of other organelles and leads to cellular injury. In turn, this leads to enlargement and dysfunction of the entire organ involved (eg, cardiomyopathy and muscle weakness). It has reported that the improper folding and trafficking of alpha-glucosidase resulting from the genetic mutations may account for a significant number of Pompe patients. […] We optimized this alpha-glucosidase assay in 1536-well plate format for identifying the novel small molecule inhibitors with the structures other than the sugar analogs in order to develop the new pharmacological chaperones. Validated hits were tested in this fibroblast translocation assay that measures fluorescence through immunostaining Pompe patient derived fibroblasts. NIH Chemical Genomics Center [NCGC] […]"}
{"smiles": "CCCN1CNc2c(c(=O)[nH]c(=S)n2Cc2ccc(OC)c(OC)c2)C1", "outcome": "active; yes"}
